Assay outcomes deposited in PubChem by National Center for Advancing Translational Sciences (NCATS).
Most compounds without a hit are left out; they make up all but 12% or so of the library.
L3MBTL1 block: qHTS Assay for the Inhibitors of L3MBTL1; AID 485360, 2010; Lethal(3)malignant brain tumor-like protein 1 (Homo sapiens), Q9Y468; actives 0.66% (n = 230,000); AlphaScreen L3MBTL1–H3K9me1 peptide binding; Potency, µM (titrated, usually from 57.1 µM), most hits filed as inhibitors; further: nearly all actives have a fitted effect of over 60% in size
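AlphaScreen proximity signal between nickel-chelate acceptor and streptavidin donor beads (final 10 ug/mL) reports binding of 50 nM L3MBTL1 to 75 nM biotin-H3 K9me1 peptide; complex incubated with compounds 30 min at room temperature; cefsulodin titration as control.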
JMJD2A Tudor: qHTS Assay for Inhibitors of JMJD2A-Tudor Domain; Lysine-specific demethylase 4A (Homo sapiens), O75164; AlphaScreen JMJD2A-Tudor / H3K4me3 peptide binding; Potency, µM (titrated, usually from 114 µM), usual class: inhibitors; actives 4.4% (n = 390,000); further: nearly all actives have a fitted effect of over 50% in size
HP1b chromo inh: HTS for Inhibitors of HP1-beta Chromodomain Interactions with Methylated Histone Tails; AlphaScreen HP1-beta / biotin-H3K9me3 peptide binding; actives 0.56% (n = 390,000); Potency, µM (series often up to 114 µM), hits mostly inhibitors; Chromobox protein homolog 1 (Homo sapiens), P83916; AID 540317, 2011; further: nearly all actives have a fitted effect of over 70% in size
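HP1-beta protein (50 nM final) preincubated 30 min at room temperature with biotinylated H3(1-18)K9me3 peptide (50 nM) in PBS pH 7.4, 0.01% Tween-20, then compound added for 30 min. AlphaScreen streptavidin donor/nickel chelate acceptor beads (10 ug/mL final), 30 min dark, luminescence read.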
G9a block: qHTS Assay for Inhibitors of Histone Lysine Methyltransferase G9a; actives 8.8% (n = 350,000); G9a H3K9 monomethylation, AlphaScreen, 2 h; Potency, µM (doses to about 102 µM), hits mostly inhibitors; further: nearly all actives have a fitted effect of over 75% in size
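AlphaScreen read-out: biotin-H3K9 peptide (500 nM) methylation by 20 nM enzyme with 20 uM SAM, 2 h at room temperature after 15 min compound preincubation; anti-monomethyl H3K9 antibody plus donor/acceptor beads, 10 min dark.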
Sfp PPTase inh: qHTS Assay for Inhibitors of Bacillus subtilis Sfp phosphopantetheinyl transferase (PPTase); Biochemical Sfp PPTase activity, qHTS; Potency, µM, actives largely listed as inhibitors; actives 3.5% (n = 310,000); 4'-phosphopantetheinyl transferase ffp (Bacillus subtilis), Q9F4F7;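 further: the enzyme is Sfp with the accession as filed and its product quenches rhodamine fluorescence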
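Fluorescence-quenching assay: 15 nM Sfp-PPTase preincubated 15 min at room temperature with compound, then 5 uM rhodamine-CoA and 12.5 uM BHQ-2-labelled YbbR peptide added. Fluorescence (ex 525/em 598 nm) read at start and after 30 min; difference gives rate.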
BAZ2B block: qHTS Assay for Inhibitors of BAZ2B | actives 4.4% (n = 360,000) | Bromodomain adjacent to zinc finger domain protein 2B (Homo sapiens), Q9UIF8 | AID 504333, 2011 | Potency, µM (titrated, usually from 114 µM), most hits filed as inhibitors | AlphaScreen BAZ2B-H3K14Ac peptide displacement; further: nearly all actives have a fitted effect of over 60% in size
Target sequence (Q9UIF8 whole entry, looked up, the tested form may be a part): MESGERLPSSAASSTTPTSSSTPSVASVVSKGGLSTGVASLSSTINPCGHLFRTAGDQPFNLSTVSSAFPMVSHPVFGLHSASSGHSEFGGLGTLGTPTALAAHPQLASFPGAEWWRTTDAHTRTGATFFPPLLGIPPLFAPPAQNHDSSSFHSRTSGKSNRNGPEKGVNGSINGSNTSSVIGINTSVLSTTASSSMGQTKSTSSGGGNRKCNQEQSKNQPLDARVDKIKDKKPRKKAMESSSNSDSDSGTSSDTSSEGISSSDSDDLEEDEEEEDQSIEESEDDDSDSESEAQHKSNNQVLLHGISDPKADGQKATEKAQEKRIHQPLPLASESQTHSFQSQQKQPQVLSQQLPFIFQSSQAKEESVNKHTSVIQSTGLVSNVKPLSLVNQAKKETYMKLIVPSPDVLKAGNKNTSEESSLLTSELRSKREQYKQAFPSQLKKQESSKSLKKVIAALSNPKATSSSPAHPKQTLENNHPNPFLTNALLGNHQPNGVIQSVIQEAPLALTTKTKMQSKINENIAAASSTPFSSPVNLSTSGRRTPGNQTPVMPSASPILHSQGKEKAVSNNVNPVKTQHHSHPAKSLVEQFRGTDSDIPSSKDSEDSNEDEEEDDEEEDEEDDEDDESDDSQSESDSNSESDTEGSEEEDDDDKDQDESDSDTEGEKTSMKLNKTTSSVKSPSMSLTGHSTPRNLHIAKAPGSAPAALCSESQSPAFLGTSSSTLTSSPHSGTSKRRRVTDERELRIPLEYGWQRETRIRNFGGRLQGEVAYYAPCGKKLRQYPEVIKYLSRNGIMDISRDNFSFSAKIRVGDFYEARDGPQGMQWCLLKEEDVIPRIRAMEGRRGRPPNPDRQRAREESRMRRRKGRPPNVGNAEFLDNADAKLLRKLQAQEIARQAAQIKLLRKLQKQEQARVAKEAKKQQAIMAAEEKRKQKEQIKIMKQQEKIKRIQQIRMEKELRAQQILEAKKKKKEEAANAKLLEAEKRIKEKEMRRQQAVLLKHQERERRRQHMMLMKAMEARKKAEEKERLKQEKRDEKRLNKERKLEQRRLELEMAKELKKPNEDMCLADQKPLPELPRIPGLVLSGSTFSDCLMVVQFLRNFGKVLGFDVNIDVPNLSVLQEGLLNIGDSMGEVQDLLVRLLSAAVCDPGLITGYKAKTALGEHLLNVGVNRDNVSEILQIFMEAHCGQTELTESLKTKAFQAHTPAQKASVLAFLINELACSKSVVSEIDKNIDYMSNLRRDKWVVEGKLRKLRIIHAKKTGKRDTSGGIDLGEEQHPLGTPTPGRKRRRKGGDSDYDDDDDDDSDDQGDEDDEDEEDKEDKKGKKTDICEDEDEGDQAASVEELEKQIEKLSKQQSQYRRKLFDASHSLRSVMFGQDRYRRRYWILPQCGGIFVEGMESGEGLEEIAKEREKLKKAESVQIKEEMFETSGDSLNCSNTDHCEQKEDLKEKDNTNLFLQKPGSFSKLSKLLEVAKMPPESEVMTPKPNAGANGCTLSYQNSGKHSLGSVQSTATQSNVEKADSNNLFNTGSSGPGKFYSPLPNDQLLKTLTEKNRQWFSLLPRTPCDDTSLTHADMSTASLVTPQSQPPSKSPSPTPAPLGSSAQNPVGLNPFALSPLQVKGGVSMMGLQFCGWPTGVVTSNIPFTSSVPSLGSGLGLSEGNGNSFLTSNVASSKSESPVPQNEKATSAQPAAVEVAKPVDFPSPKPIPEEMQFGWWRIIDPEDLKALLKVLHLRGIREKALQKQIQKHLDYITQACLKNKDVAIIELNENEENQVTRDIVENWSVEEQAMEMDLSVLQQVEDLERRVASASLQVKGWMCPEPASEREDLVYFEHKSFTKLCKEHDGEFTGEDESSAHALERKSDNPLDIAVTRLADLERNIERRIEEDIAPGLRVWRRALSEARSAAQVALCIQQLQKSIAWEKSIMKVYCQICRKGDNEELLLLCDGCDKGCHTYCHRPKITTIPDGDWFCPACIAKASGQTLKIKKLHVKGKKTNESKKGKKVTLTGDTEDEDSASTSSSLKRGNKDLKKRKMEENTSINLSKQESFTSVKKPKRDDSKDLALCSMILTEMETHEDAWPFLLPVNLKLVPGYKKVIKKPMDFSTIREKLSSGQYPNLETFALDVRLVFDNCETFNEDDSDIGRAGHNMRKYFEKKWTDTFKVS
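AlphaScreen displacement of biotin-H3(5-23)K14Ac peptide (50 nM final) from BAZ2B (50 nM final) in PBS pH 7.4, 0.01% Tween-20; complex preformed 30 min RT, then compounds (top 110 uM) 30 min RT, beads 20 min dark.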
Each line names hits and unclear results; the compound was inactive in the other large screens; ! = repeats disagree. The call rests on the fitted dose curve; in most records, active means well fitted curve in the direction sought with a large enough effect; inconclusive means small, poorly fitted or top-dose-only effect, or another doubt; inactive means no such curve, though single readings can be large; an effect the other way counts as inactive or inconclusive.

CCN(CC)C(=O)CSc1nc2c(sc(=S)n2-c2ccccc2OC)c(=O)n1-c1ccccc1	none (no result: L3MBTL1 block)
S=c1[nH]cc(-c2ccccc2)n1-c1ccccc1Cl	JMJD2A Tudor 50.1µM, G9a block inconclusive, Sfp PPTase inh inconclusive
Cc1ccc(S(=O)(=O)n2c3ccccc3c3nnc(C(=O)c4ccccc4)nc32)cc1	none (no result: L3MBTL1 block, JMJD2A Tudor, HP1b chromo inh, G9a block, BAZ2B block)
Cc1ccc(-n2c(O)c(/C=N/n3cnnc3)c3ccccc3c2=O)cc1	JMJD2A Tudor 56µM, G9a block inconclusive, BAZ2B block 50µM
COc1cc(NC(=O)[C@H](C)NC(=O)N2CCn3c2nc2ccccc23)cc(OC)c1	BAZ2B block 50µM (no result: L3MBTL1 block)
O=C(/C=C/c1cccc(Cl)c1)c1ccc([N+](=O)[O-])o1	JMJD2A Tudor inconclusive, G9a block inconclusive, BAZ2B block 10µM (no result: Sfp PPTase inh)
COc1ccc(C2=Nn3c(nnc3-c3cc(OC)ccc3OC)SC2)cc1	none (no result: L3MBTL1 block, HP1b chromo inh, G9a block, BAZ2B block)
Cc1cccc(CCNc2ncnc3onc(-c4ccc(Cl)cc4)c23)c1	none (no result: L3MBTL1 block, Sfp PPTase inh)
CC(C)Oc1ccc(CNC(=O)c2ccc3c(c2)N(C)CCS3)cc1	JMJD2A Tudor inconclusive, G9a block 56µM, BAZ2B block inconclusive
CC(=O)C1=C(C)NC(SCC(=O)c2ccc(F)cc2)=C(C#N)C1CC(C)C (stereo not drawn)	JMJD2A Tudor 13µM, G9a block 3.5µM, Sfp PPTase inh 14µM
O=[N+]([O-])c1ccccc1-c1ccc(C(=S)N2CCN(c3ccccc3)CC2)o1	JMJD2A Tudor 22.4µM, HP1b chromo inh inconclusive, Sfp PPTase inh 17.8µM, BAZ2B block 8.91µM (no result: G9a block)
CCOc1cc(N2CCOCC2)c(OCC)cc1NC(=O)CSc1n[nH]c(N)n1	BAZ2B block inconclusive
NS(=O)(=O)c1ccc(NC(=O)CSc2cn[nH]n2)cc1	G9a block 44.7µM (no result: L3MBTL1 block)
Fc1ccc(Nc2nc(SCc3ccccc3F)nc3ccccc23)cc1	none (no result: L3MBTL1 block, Sfp PPTase inh)
O=C1c2ccccc2-c2onc3ccc(N4CCCC4)c1c23	L3MBTL1 block inconclusive, JMJD2A Tudor inconclusive, HP1b chromo inh 20µM, G9a block 10µM, Sfp PPTase inh 39.8µM, BAZ2B block 14.1µM
CC(C)OCCCN1CC(=O)N2C(c3cccc([N+](=O)[O-])c3)c3[nH]c4ccccc4c3C[C@H]2C1=O (stereo partly drawn)	none (no result: L3MBTL1 block)
O=C1OCCN1S(=O)(=O)Nc1ccccc1	JMJD2A Tudor 79.4µM, G9a block 44.7µM (no result: L3MBTL1 block)
CCOC(=O)Sc1nc2ncncc2[nH]1	JMJD2A Tudor 3.55µM, HP1b chromo inh inconclusive (no result: L3MBTL1 block, G9a block, Sfp PPTase inh, BAZ2B block)
COc1ccccc1-n1c(=S)[nH]c2c(sc(=S)n2-c2ccccc2)c1=O	JMJD2A Tudor inconclusive
Nc1c(-c2nc(-c3ccccc3Cl)no2)nnn1-c1ccccc1C(F)(F)F	none (no result: L3MBTL1 block, Sfp PPTase inh)
CC(C)c1nn2c(=O)cc(COC(=O)c3ccc(NC(=O)c4ccccc4Cl)cc3)nc2s1	none (no result: L3MBTL1 block, Sfp PPTase inh)
Cc1cc(C)cc(NC(=O)c2cc(C)nc3c2c(C)nn3-c2ccccc2)c1	none (no result: L3MBTL1 block, Sfp PPTase inh)
COc1ccc2[nH]c(C(=O)O)c(CCN3C(=O)c4cccc([N+](=O)[O-])c4C3=O)c2c1	G9a block inconclusive, BAZ2B block 79µM
S=C(NCCCCNC(=S)NCc1ccccc1)NCc1ccccc1	G9a block 45µM (no result: L3MBTL1 block)
COc1ccc(-c2c(C)c3ccc(O)c(CN4CCC(C)CC4)c3oc2=O)cc1OC	none (no result: L3MBTL1 block, Sfp PPTase inh)
